Screening results from PubChem.
This is a sample that favours compounds with a hit; in the whole collection about 2.4% have one here.
D2 antag – HTS Assay for Allosteric Antagonists of the Human D2 Dopamine Receptor: Primary Screen for Antagonists; D(2) dopamine receptor (Homo sapiens), P14416; HEK293 TREx D2 cells, calcium flux, dopamine EC80; inhibition, % at 10 µM; 340,000 compounds, 2% hits; AID 485344, 2010; in the data active = inhibition above about 30%; inactive = below that, where a call was filed; also: 0% is about no effect
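Measurement of antagonist activity uses fluorescent calcium dye in inducible HEK293 T-REx D2 cells: 10 s baseline, compound addition with 180 s read, EC80 dopamine addition with a further 180 s read.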
D2 ag-1 – HTS Assay for Allosteric Agonists of the Human D2 Dopamine Receptor: Primary Screen for Agonists; D(2) dopamine receptor (Homo sapiens), P14416; AID 485358, 2010; 340,000 compounds, 0.53% hits; activation, % at 2 µM; HEK293 T-REx D2 cells, calcium flux agonist mode;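 active = activation over 3 SD above normal in the single-dose calcium agonist read, cut at about 30% in these data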; also: 0% is about no effect
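Agonism is scored from calcium flux in a force-coupled, inducible HEK293 cell line expressing D2, read kinetically for 180 s after compound addition against dopamine controls.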
D2 PAM-1 – Beta-Arrestin HTS for Positive Allosteric Modulators of the Human D2 Dopamine Receptor: Potentiators | D(2) dopamine receptor (Homo sapiens), P14416 | potentiation, % (test concentration not listed) | DiscoveRx D2 beta-arrestin cells, luminescence, 90 min; 100% = 57 uM dopamine signal | 360,000 compounds, 0.23% hits; in the data active = potentiation above about 50%; inconclusive = mostly about 30% to 49%
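D2 cells co-treated with compound plus 50 nM dopamine (EC20) for 90 min at 37 deg C to detect potentiation. Beta-arrestin recruitment was read as enzyme-fragment luminescence after 1 h at ambient temperature. Full response was set by 57 uM dopamine.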
D2 ag-2 – Beta-Arrestin HTS for Positive Allosteric Modulators of the Human D2 Dopamine Receptor: Agonists | 360,000 compounds, 0.084% hits | D(2) dopamine receptor (Homo sapiens), P14416 | activation, % (concentration not given with the values) | DiscoveRx PathHunter D2 beta-arrestin, luminescence, 90 min; 100% = 57 uM dopamine signal; in the data active = activation above about 40%; inconclusive = between about 15% and that limit
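DiscoveRx PathHunter D2 beta-arrestin cells (2,100/well) attached overnight, then compound-stimulated 90 min at 37 C in HBSS/10 mM HEPES/0.1% Tween-20 buffer; beta-galactosidase complementation read by luminescence after 1 h at ambient temperature. Dopamine 57 uM final (EC100) as control.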
D2 PAM-2 – HTS Assay for Positive Allosteric Modulators of the Human D2 Dopamine Receptor: Primary Screen for Potentiators. D(2) dopamine receptor (Homo sapiens), P14416. HEK293 T-REx D2, calcium flux, EC20 dopamine potentiation. potentiation, % at 10 µM. 340,000 compounds, 0.34% hits. AID 485347, 2010;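 active = potentiation over 3 SD above the plate norm, cut at about 30% in these data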; also: 0% is about no effect
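Primary screen. Calcium kinetics in induced HEK293 T-REx D2 cells: compound pre-addition 180 s, EC20 dopamine, 180 s more.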
D3 arrestin ag – qHTS of D3 Dopamine Receptor Agonist: D3 Dopamine Receptor B-arrestin Agonist Confirmatory Assay; DiscoveRx D3 beta-arrestin cells, luminescence, 90 min; AID 720506, 2013; Potency, µM (titrated, usually from 76.9 µM), for the others: top-dose activation, hits mostly activators; shares compounds with D2 ag-1; 2,300 compounds, 4% hits;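 also: potency is read from the fitted curve at half-maximal effect; 100% = dopamine control response; nearly all actives have a fitted effect of over 70% in size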
Target sequence (P35462 whole entry, looked up): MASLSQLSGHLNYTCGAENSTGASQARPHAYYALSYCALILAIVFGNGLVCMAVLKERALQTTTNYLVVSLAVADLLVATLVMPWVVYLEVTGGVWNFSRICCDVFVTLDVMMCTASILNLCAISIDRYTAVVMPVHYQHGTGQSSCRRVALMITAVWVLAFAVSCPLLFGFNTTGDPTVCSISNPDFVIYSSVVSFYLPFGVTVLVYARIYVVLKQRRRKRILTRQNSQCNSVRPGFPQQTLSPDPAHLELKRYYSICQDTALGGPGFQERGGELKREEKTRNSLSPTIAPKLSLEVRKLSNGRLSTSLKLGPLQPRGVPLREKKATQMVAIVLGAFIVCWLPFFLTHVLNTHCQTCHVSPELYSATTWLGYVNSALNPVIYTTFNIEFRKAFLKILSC
D2 ag-3 – qHTS of D3 Dopamine Receptor Agonist: D2 Dopamine Receptor B-arrestin Agonist Counterscreen. Potency, µM (doses to about 76.9 µM), inactives show top-dose activation, hits mostly activators. shares compounds with D2 ag-1. 2,300 compounds, 5.9% hits. DiscoveRx PathHunter D2 beta-arrestin, luminescence, 90 min; response scale: percent relative to full dopamine signal; also: potency is read from the fitted curve at half-maximal effect; % of control where 0% means no effect; nearly all actives have a fitted effect of over 70% in size
Starred values were filed as active, the others as inactive; ? = inconclusive; nt = no result shown. Unless noted, calls follow the shape of the dose curve; as a rule, active = well fitted activation curve with a large enough effect; inconclusive = small, poorly fitted or top-dose-only effect; inactive = flat fitted curve, though single readings scatter.

SMILES | D2 antag | D2 ag-1 | D2 PAM-1 | D2 ag-2 | D2 PAM-2 | D3 arrestin ag | D2 ag-3
O=C(O)C1C2C=CC(C3CC23)C1C(=O)NCCc1ccccc1 (configuration not stated) | 5 | 32* | -11 | -1 | -23 | 12% | 15%
Cc1nn(C)cc1C(=O)Nc1ccc2c(c1)OCCO2 | -15 | 1 | -4 | -3 | 3 | nt | nt
O=S(=O)(c1ccc(OCC(O)CN2CCCC2)cc1)N1CCOCC1 (configuration not stated) | 2 | 0 | -6 | 1 | 3 | nt | nt
Cn1c(=O)c2cn3ncccc3c2n(C)c1=O | 13 | 0 | nt | nt | 3 | nt | nt
O=C1c2ccccc2C(c2nc3ccccc3[nH]2)N1c1ccccn1 (configuration not stated) | nt | nt | 1 | 7 | nt | nt | nt
CCOc1ncccc1C(=O)N1CCN(Cc2ccc3c(c2)OCO3)CC1 | 75* | 80* | -12 | 60* | -22 | ? | 2.8µM*
O=C(c1cnn(-c2cccc(F)c2)c1-n1cccc1)N1CCN(c2ccccc2F)CC1 | nt | 0 | nt | nt | 6 | nt | nt
Cc1cccc(NC(=O)CSc2ncc3c(n2)-c2ccccc2N(Cc2ccc(F)cc2)S3(=O)=O)c1C | nt | 0 | nt | nt | nt | nt | nt
CCOc1ccc(N(C(=O)Cn2nnc3ccccc32)C(C(=O)NC(C)(C)CC)c2cccn2C)cc1 (configuration not stated) | -6 | 1 | -19 | 0 | 4 | nt | nt
CCC(=O)N1CCc2cc(S(=O)(=O)CCC(=O)Nc3cccc(C)n3)ccc21 | -15 | 35* | 0 | 2 | -14 | 0% | 1%
CCc1ccccc1NC(=O)Cn1ccn(Cc2ccccc2)c(=O)c1=O | nt | 1 | nt | nt | 2 | nt | nt
Cn1c(C(=O)O)c(CC(=O)NCC2COc3ccccc3O2)c2ccccc21 (configuration not stated) | 42* | 0 | 11 | -4 | 1 | -9% | ?
COc1ccc(-c2cc(C(=O)N3CCCC(C(F)(F)F)C3)c3ccccc3n2)cc1 (configuration not stated) | 7 | 0 | 1 | 2 | 9 | -7% | -2%
Cn1c(CC(=O)Nc2ccc(Cl)c(Cl)c2)nnc1SCC(=O)Nc1nccs1 | -26 | 0 | -5 | -1 | 8 | nt | nt
COc1ccccc1N1CCN(C2CCN(S(=O)(=O)c3ccc(NC(C)=O)cc3)CC2)CC1 | 32* | 49* | -16 | ? | -16 | -13% | 20%
O=C1OC(N2CCN(c3ccccn3)CC2)c2ccccc21 (configuration not stated) | 34* | 55* | -6 | 9 | -23 | 3% | 26%
Cc1ccc(CN(C)C(=O)COC(=O)CSc2cc(C)c3ccccc3n2)cc1 | -24 | 0 | 2 | -5 | -4 | -3% | 0%
COc1ccc(-c2noc(CN3CCN(C(=O)c4cccs4)CC3)n2)c(OC)c1OC | -3 | 29 | -6 | -9 | -13 | 1% | 5%
CC(=O)N1c2ccccc2C(=O)C1N1CCN(c2ccccc2F)CC1 (configuration not stated) | nt | nt | nt | nt | 3 | nt | nt
Oc1cc2c(cc1CN1CCN(c3ncccn3)CC1)OCO2 | 83* | 86* | ? | 96* | -27 | ? | 0.56µM*
COc1ccc(Br)cc1Cn1nnc(C(=O)Nc2cccc(SC)c2)c1N | nt | 2 | nt | nt | -4 | nt | nt
CCc1ccc2oc(-c3cccc(NC(=O)c4ccc(-c5cccc([N+](=O)[O-])c5)o4)c3)nc2c1 | nt | 0 | nt | nt | -10 | nt | nt
CN(C)CCNC(=O)c1ccc(Cn2c(=O)c3cccn3c3cccnc32)cc1 | nt | 2 | nt | nt | -7 | nt | nt
CCOc1ccc(CN(C)C(=O)CNC(=O)c2cc(OC)c(OC)c(OC)c2)cc1 | 6 | 1 | -12 | -2 | 10 | nt | nt
COc1ccc(OCC(O)CN2CCN(c3ncccn3)CC2)cc1 (configuration not stated) | 62* | 70* | -19 | ? | -20 | ? | ?
SMILES | D2 antag | D2 ag-1 | D2 PAM-1 | D2 ag-2 | D2 PAM-2 | D3 arrestin ag | D2 ag-3
COc1ccc2cc(C(=O)C3CCCN(Cc4cnc(N5CCOCC5)s4)C3)ccc2c1 (configuration not stated) | -4 | 36* | -5 | 0 | -14 | -9% | 0%
O=C(O)CNC(=O)c1ccc(NC(=O)/C(=C/c2cccc([N+](=O)[O-])c2)NC(=O)c2ccco2)cc1 | 16 | 47* | -5 | -5 | -23 | -4% | -5%
Cc1ccc(CN2CCN(c3ccccc3)CC2)o1 | 70* | 49* | 2 | ? | -11 | 24% | ?
COc1ccc(C(=O)Nc2nnc(C)s2)cc1S(=O)(=O)N1CCOCC1 | 17 | 0 | -1 | -1 | 6 | nt | nt
COc1ccc(NC(=O)CSc2ncccc2C(=O)O)cc1OC | nt | 0 | nt | nt | -20 | nt | nt
CN(CC(=O)Nc1ccccc1Cl)C(=O)CSc1nncn1C | -4 | 1 | -4 | -3 | 6 | nt | nt
CCOc1ccc(C(=O)Nc2nnc(C)s2)cc1OCC | 6 | 0 | -6 | -1 | -7 | nt | nt
COc1ccccc1NC(=O)CC12CC3CC(CC(Br)(C3)C1)C2 | -2 | 1 | -4 | 1 | 5 | nt | nt
COc1ccc(C)cc1NC(=O)CCN1CCN(c2ccccc2F)CC1 | 80* | 74* | 18 | 9 | -24 | -4% | ?
Cc1ccc(F)cc1NC(=O)CN1CCN(c2ccccn2)CC1 | 50* | 27 | -9 | ? | -8 | 19% | ?
Cc1oc2ccc(O)c(CN3CCCC(C)C3)c2c1C(=O)Nc1ccccc1 (configuration not stated) | nt | 0 | nt | nt | -13 | nt | nt
